Results: PubChem BioAssay AID1851 (National Center for Advancing Translational Sciences (NCATS), 2009)
The campaign covered roughly 16,000 compounds. About 5,100 (32%) were called active. Inconclusive results (about 25%) are left out. Some of the results follow. Values without a mark were called inactive. Calls come from the whole dose curve; as a rule, active = well fitted curve in the direction sought with a large enough effect; inconclusive = small, poorly fitted or top-dose-only effect, or effect the other way; inactive = no such curve, though single readings can be large or run the other way. Square brackets hold non-standard residues; d marks the D form. Peptide text beside a SMILES is read from it.
% is set by controls: 0 for no effect and ±100 for the full control effect.

What follows are compounds tested against Cytochrome P450 3A4 (Homo sapiens) (UniProt P08684) (assay: Cytochrome panel assay with activity outcomes). Conditions: recombinant CYP, pro-luciferin dealkylation, luminescence, p450-cyp3a4; series mostly up to 57.1 µM.
Cytochrome P450 3A4 (Homo sapiens), sequence (P08684 whole entry, looked up): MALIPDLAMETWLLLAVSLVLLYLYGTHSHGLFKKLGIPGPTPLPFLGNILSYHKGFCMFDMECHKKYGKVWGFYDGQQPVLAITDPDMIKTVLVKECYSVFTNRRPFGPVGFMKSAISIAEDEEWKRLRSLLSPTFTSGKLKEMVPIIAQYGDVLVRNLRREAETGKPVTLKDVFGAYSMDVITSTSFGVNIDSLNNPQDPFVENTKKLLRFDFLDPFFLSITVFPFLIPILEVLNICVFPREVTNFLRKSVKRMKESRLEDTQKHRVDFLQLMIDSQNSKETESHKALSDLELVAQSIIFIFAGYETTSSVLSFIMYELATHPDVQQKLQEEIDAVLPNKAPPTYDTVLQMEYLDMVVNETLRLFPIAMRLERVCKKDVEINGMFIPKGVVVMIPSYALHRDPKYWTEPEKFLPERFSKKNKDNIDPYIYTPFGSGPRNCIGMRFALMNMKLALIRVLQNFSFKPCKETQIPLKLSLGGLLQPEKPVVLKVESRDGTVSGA
With COc1c(NC(C)=O)c2ccccc2c2ccccc12 the activity, negative = inhibition was -28.7% [at 11.4 µM]. CC(=O)N1CCC2(CC1)CCN(C(=O)Nc1cccc(F)c1)CC2 was tested, and the AC50 was “inactive”. For COc1ccc2[nH]cc(CCNc3ccnc(-c4ccccc4C(F)(F)F)n3)c2c1, the AC50 was 2 µM (active). For CC(=O)Nc1nonc1NC(=O)c1ccc(C(C)(C)C)cc1, the activity, negative = inhibition was -6.73% [at 11.4 µM]. For CCOc1ccc(N2CC(C(=O)NCc3cccc(C)c3)CC2=O)cc1 (stereo unspecified), the AC50 was 7.94 µM (active). In the case of CCOC(=O)N/N=C/c1ccc(C)o1, the AC50 is reported as “inactive”. For COc1ccc(NC(=O)N2CCC3(CC2)CCN(C(=O)c2cnccn2)CC3)cc1, the AC50 was “inactive”. In the case of CCN(CC)CCNC(=O)c1cc(S(C)(=O)=O)ccc1OC, the AC50 is reported as “inactive”. With CC1CN(C(=O)c2cc3c(s2)CCC3)CC(C)O1 (stereo unspecified) the AC50 was “inactive”. CN(Cc1ccco1)c1ncnc2ccc(-c3ccc4c(c3)OCO4)cc12 was tested, and the AC50 was 2.51 µM (active). Cc1ccc2[nH]c3c(N4CCc5ccccc5C4)ncnc3c2c1 showed an activity, negative = inhibition of -19.7% [at 2.29 µM]. Cc1cc(OC(=O)c2ccc(Cl)cc2Cl)nc(C)n1 was tested, and the AC50 was “inactive”. For CCCNC(=S)Nc1ccc(Br)cc1, the AC50 was “inactive”. With O=C1NC(=S)N/C1=C/c1cccc([N+](=O)[O-])c1O the AC50 was “inactive”. Compound CC(C)(N=NC(C)(C)C1=NCCN1)C1=NCCN1 has an activity, negative = inhibition of -8.65% [at 11.4 µM]. For CC[C@]1(C)CC(=O)NC1=O, the AC50 was “inactive”. With COc1cccc(-c2ccc3ncnc(N4CCOCC4)c3c2)c1 the AC50 was 10 µM (active). COc1ccc(-c2ccc3c(n2)CCCN3C[C@H](O)CN2CCCc3nc(C)c(C)cc32)cc1 gave an activity, negative = inhibition of -46.4% [at 11.4 µM]. With COC(=O)c1ccc(C(NC(=O)c2ccco2)[C@]2(C)C[C@H]2C2CCCCC2)cc1 (stereo partly specified) the AC50 was 7.94 µM (active). In the case of O=C(NC(=S)Nc1cccc(Cl)c1N1CCCCC1)c1cccs1, the activity, negative = inhibition is reported as -1.51% [at 2.29 µM]. CC1(C)Oc2cc(N)c([N+](=O)[O-])cc2O1 was tested, and the AC50 was “inactive”. O=c1c(-c2ccc(F)cc2)nc2cncnc2n1C1CC1 was tested, and the AC50 was “inactive”. In the case of Cc1cccc(CNc2ncncc2-c2ccc(C(=O)N(C)C)cc2)c1, the AC50 is reported as 0.631 µM (active). With CCCNC(=O)OC[C@@H]1O[C@H](CCO/N=C(\C)CCN2CCCCc3nc(C)c(C)cc32)C=C[C@@H]1Oc1ccc(OC)cc1 the AC50 was 3.16 µM (active). With O=S(=O)(c1ccccc1)N1CCC2(CC1)CN(Cc1ccccc1)C2 the AC50 was “inactive”. CCCN=C(N)NCCC[C@H](N)C(=O)O was tested, and the AC50 was “inactive”. With COc1ccc(C(=O)N2CCC3(CCCN(C)C3)CC2)cc1 the AC50 was “inactive”. CN(C)CCOC(=O)c1ccc(N)cc1 showed an activity, negative = inhibition of -4.56% [at 11.4 µM]. CCCCc1c(O)nc(SCCN(C)C)n(-c2ccccc2)c1=O was tested, and the AC50 was “inactive”. For BrC(c1cccc2ccccc12)c1cccc2ccccc12, the activity, negative = inhibition was -10.7% [at 11.4 µM]. For c1ccc2nc(-c3ccncc3)ccc2c1, the AC50 was 2.82 µM (active). For COc1ccc(Oc2ncc3nc(-c4cccs4)c(=O)n(-c4ccccc4)c3n2)cc1, the AC50 was 2.51 µM (active). O=C(/C=C\NCC(=O)c1ccccc1)c1ccccc1 was tested, and the AC50 was 15.8 µM (active). In the case of N#C/C(=C\c1ccc(O)c(O)c1)C(=O)Nc1ccccc1, the AC50 is reported as 15.8 µM (active). For COCCn1c(=O)c(-c2cccs2)nc2cnc(N3CCNCC3)nc21, the AC50 was 15.8 µM (active). With COc1ccccc1CN1CC[C@@]2(CCCN(C(C)=O)C2)C1 the AC50 was “inactive”. CCCn1nc(Oc2nc(NCC)nc(NCC)n2)ccc1=O was tested, and the AC50 was “inactive”. CCOc1ccc(-n2c(SCC(=O)Nc3ccc4c(c3)OCCO4)nc3c(c2=O)SCC3)cc1 was tested, and the AC50 was “inactive”. With CCN[C@@H]1C[C@H](C)S(=O)(=O)c2sc(S(N)(=O)=O)cc21 the activity, negative = inhibition was -31.7% [at 25.6 µM]. For COc1ccc(-n2c(=O)c(CCc3ccccc3)nc3cnc(N4CCOCC4)nc32)cc1, the AC50 was 12.6 µM (active). For CCOc1ccc(N2C(=O)CS/C2=N/NC(=O)COc2ccc3ccccc3c2)cc1, the AC50 was 0.891 µM (active). Work on NS(=O)(=O)c1ccc(N=Nc2nc3[nH]cnc(=S)c3[nH]2)cc1 yielded an activity, negative = inhibition of -11.9% [at 11.4 µM]. COc1ccc(C(NC(=O)c2ccc(-c3ccccc3)cc2)c2ccccc2)cc1 (stereo unspecified) was tested, and the AC50 was 0.0355 µM (active). COc1ccc(CCn2c(=N)c(C(=O)NCc3ccco3)cc3c(=O)n4ccccc4nc32)cc1 was tested, and the AC50 was 14.1 µM (active). In the case of O=c1oc2cc(N=Cc3ccc4c(c3)OCO4)ccc2c2ccccc12, the AC50 is reported as 3.98 µM (active). In the case of CN1CCN(c2ncc3nc(-c4ccccc4)c(=O)n(C)c3n2)CC1, the AC50 is reported as “inactive”. With CN(C)c1ncc2ncc(=O)n(C)c2n1 the AC50 was “inactive”. For CN(Cc1ccco1)c1nc(-c2ccc3c(c2)OCO3)nc2ccccc12, the AC50 was 1.58 µM (active). FC(F)(F)c1ccccc1-c1ccc2ncnc(NC3CCNCC3)c2c1 was tested, and the AC50 was “inactive”. With CO[C@@H]1COC(=O)C/C=C\[C@@H](C)[C@H](OC)COC(=O)[C@@H](C)COC(=O)C/C=C\[C@H]1C the activity, negative = inhibition was -12.1% [at 11.4 µM]. In the case of CC(=O)N1CCC2(CCCN(Cc3ccccc3)C2)CC1, the AC50 is reported as “inactive”. With O=C(O)CP(=O)(O)O the AC50 was “inactive”. COc1ccc(N2CCc3c(C)nc4c(OC)cc(OC)cc4c32)c(OC)c1 was tested, and the AC50 was 5.01 µM (active). With O=C(O)c1ccccc1NCn1c(=S)sc2ccccc21 the activity, negative = inhibition was -19.2% [at 11.4 µM]. CC(=O)NCCNc1ncncc1-c1ccccc1C(F)(F)F was tested, and the AC50 was 1 µM (active). With N[C@H](CO)C(=O)NCC(=O)O (H-[dS]-Gly-OH) the activity, negative = inhibition was -1.48% [at 11.4 µM]. O=C(c1csnn1)N1CCC2(CCN(Cc3nccs3)CC2)CC1 was tested, and the AC50 was “inactive”. With O=C(CSCc1ccc(Cl)cc1)Nc1ccc2c(c1)OCCO2 the activity, negative = inhibition was -20.7% [at 11.4 µM]. For COc1ccc(-n2c(=O)c(C)nc3cnc(Nc4ccccc4)nc32)cc1, the AC50 was 12.6 µM (active). With CN1CCN(C(=O)C(C(=O)c2ccc(F)cc2)n2ccccc2=O)CC1 (stereo unspecified) the AC50 was “inactive”. With NCS(=O)(=O)O the activity, negative = inhibition was -9.19% [at 11.4 µM].
